Dicer processing: blocks human Dicer maturation of pre-miR-21; Q9UPY3; cat-ELCCA pre-miR-21 Dicer processing, chemiluminescence; active compounds read high; z-score at 25 µM; 47,000 compounds, 6% hits; in the data active = z-score above about 3, passing the limit was not always enough;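 note: plate controls were vehicle for no effect and no enzyme for full effect; higher signal means more uncleaved substrate so more Dicer inhibition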
The depositor's hits bear a star. The entries come from a sample that favours hits as a whole.

SMILES | Dicer processing
Cc1nc(-c2ccc(C(F)(F)F)cc2)nc(OC(=O)N(C)C)c1Oc1ccc(Cl)cc1Cl | -0.5
O=C(Nc1c(-c2ccccc2)nc2ccccn12)c1ccco1 | 4.9*
COC(=O)c1cncc(C(=O)OC)c1 | -1.1
CCc1ccc(C2NC(=O)c3c(sc4c3CCN(C)C4)N2)cc1 (centres undefined) | -0.94
COc1ccccc1-n1c(C)c(C(=O)O)c2cc(OC)c3ccccc3c21 | 4.6*
CCOC(=O)Cn1c(=O)n(CC(=O)OCC)c2ccccc21 | -1.1
CCOC(=O)c1c(C)nc2ccc(Cl)cc2c1-c1ccccc1 | 0.82
FC(F)(F)c1cccc(Nc2cc(-c3ccccc3)nc3ncnn23)c1 | 0.54
O=S(=O)(Nc1ccc2oc(-c3ccc(Cl)cc3)nc2c1)c1ccccc1 | 4*
Cn1nnnc1SCCNCc1ccc(OCc2ccccc2Cl)cc1 | 0.83
COc1ccc(/C(O)=C2\C(=O)C(=O)N(CCN(C)C)C2c2ccccc2F)cc1 (centres undefined) | 3.4*
c1ccc(-c2csc3ncnc(NC4CC4)c23)cc1 | -1.1
Cc1ccc(-c2cn3ncsc3n2)cc1 | 0.94
CC(=O)CSc1n[nH]c(CN2c3ccccc3Sc3ccccc32)n1 | 3.5*
CC1=N/C(=C\c2cc(F)cc(F)c2)C(=O)O1 | -0.66
COc1ccc(CCN2C(=O)C(Oc3ccccc3C)C2c2ccc3c(c2)OCO3)cc1 (centres undefined) | 1.8
Cc1nnc(SC2CC(=O)N(c3cccc(Cl)c3C)C2=O)s1 (centres undefined) | -0.18
Cn1nc(-c2ccccc2)c(C#N)c1S(C)(=O)=O | 3.2*
O=C(CN1c2ccccc2Sc2ccccc21)NNC(=S)Nc1ccccc1 | 5.2*
CC(C)(C)NC(=O)NNc1nc2ccc(Cl)cc2s1 | 3.7*
CCCc1c(NC(=O)Nc2ccc(Cl)cc2Cl)cnn1-c1ccccc1 | -1.1
COc1cccc(C2C(C(=O)OC(C)C)=C(C)NC3=C2C(=O)CC(C)(C)C3)c1 (centres undefined) | -0.49
CC(C)(C)OC(=O)N1CCCN(c2ccc(C(F)(F)F)cc2[N+](=O)[O-])CC1 | -0.85
Cc1cccc(CSc2nc(C)cc(=O)[nH]2)c1 | -1.3
CCOc1ccc(S(=O)(=O)Nc2cnc3ccccc3c2)cc1 | -2.8
SMILES | Dicer processing
C=CCOc1ccc2c(=O)c(-c3ccccc3Cl)coc2c1 | -0.91
Cc1cc(C)cc(OC(=O)c2ccc(Cl)c(Cl)c2)c1 | 1.5
COc1ccc(NC(C)=O)c(NC(=O)c2ccc(Cl)cc2Cl)c1 | -0.32
COc1cc(/C=C/c2cc(C(F)(F)F)[nH]c(=O)n2)ccc1O | -0.13
Clc1ccc(C2Nc3ccccc3-c3nc4ccccc4n32)cc1Cl (centres undefined) | 0.42
Nc1ccc(S(=O)(=O)Nc2ccc(Cl)nn2)cc1 | 2.6
Cc1cc(N2CCOCC2)nc(N2CCOCC2)n1 | 0.53
CCOC(=O)c1c(C)noc1-c1ccco1 | 7.7*
COc1ccc(C(F)(F)F)cc1[N+](=O)[O-] | 0.37
CN(C)CCCNC(=O)C(=O)Nc1ccccc1Oc1ccc(Cl)cc1Cl | 0.16
CCOC(=O)CN/C(SC)=C(/C#N)C(=O)c1cccs1 | 0.35
COc1ccc(N2C(=O)CC(Sc3ncn[nH]3)C2=O)cc1OC (centres undefined) | 2.3
O=C(COC(=O)c1cc(Cl)ccc1O)c1ccc(-c2ccccc2)cc1 | 6.1*
Cc1ccc(N2C(=O)C3ON(c4ccccc4)C(c4cccnc4)C3C2=O)cc1 (centres undefined) | -0.52
NC(=O)C1CCN(c2ccc(C(F)(F)F)cn2)CC1 | -2.2
Cc1cc(C)c2oc(-c3ccc(C)c(N)c3)nc2c1 | 3.2*
CCOc1ccc(C2C(C(=O)OC)=C(C)NC3=C2C(=O)CC(c2ccc(OC)c(OC)c2)C3)cc1 (centres undefined) | 3.2*
CC(C)(C)c1ccc(-c2nc(NCCN3CCOCC3)c3ccccc3n2)cc1 | -1.5
COc1ccc(OCC(O)Cn2c(CO)nc3ccccc32)cc1 (centres undefined) | -1.3
CCCOc1ccc(Br)cc1C1C(C(=O)OCC)=C(C)Nc2nnnn21 (centres undefined) | 0.62
N#Cc1c(-c2ccc(Cl)cc2)nc(Nc2ccc(Cl)cc2)[nH]c1=O | 1.1
COc1cc(NC(=O)C2COc3ccccc3O2)c(OC)cc1Cl (centres undefined) | 2.5
O=c1c(-c2cccc3ccccc23)c(C(F)(F)F)oc2cc(O)ccc12 | -0.11
COc1cc(OC)cc(C(=O)Nc2nc3c(s2)CCc2cc(OC)ccc2-3)c1 | 0.56
CC(=O)Nc1scc(C)c1-c1nc2ccccc2s1 | -0.01
SMILES | Dicer processing
Cc1occc1C(=O)C(C#N)=C(NCc1cccnc1)NCc1cccnc1 | 0.12
Cc1nnsc1C(=O)Nc1cccc(N)c1 | -3.1
O=S(=O)(c1ccccc1)c1ccc(S(=O)(=O)N2CCCC2)s1 | -0.58
O=C(NCc1ccc2c(c1)OCO2)C1CC(=O)N(CCc2ccc(Cl)cc2)C1 (centres undefined) | 0.82
Fc1ccccc1CN1CCN(CCCc2ccccc2)CC1 | 2.5
Cc1[nH]c2ccccc2c1C(=O)CSc1nnc(-c2ccco2)n1-c1ccccc1 | 4.7*
CSc1ccc([N+](=O)[O-])cc1C(C)=O | -0.35
O=C(NCCCn1ccnc1)c1cc2n(n1)C(C(F)(F)F)CC(c1ccc(Cl)cc1)N2 (centres undefined) | 0.68
O=S(=O)(Nc1ccccc1)c1ccc2c(c1)CCO2 | 0.07
CC(Oc1ccccc1-c1ccccc1)c1n[nH]c(=S)n1-c1ccccc1 (centres undefined) | 3.3*
CCOC(CN(C(=O)c1ccc(C(F)(F)F)cc1)c1ccc(F)cc1)OCC | -1.1
CN(n1cnc2ccccc2c1=O)S(C)(=O)=O | 3*
O=C(O)C(Cc1c[nH]c2ccccc12)NCc1ccc([N+](=O)[O-])cc1 (centres undefined) | 1.4
CCOC(=O)c1c(CS(=O)c2ccc(Cl)cc2)oc2c(F)c(F)c(F)c(F)c12 (centres undefined) | -1.2
COc1ccc(OCc2nc(-c3cccs3)no2)cc1 | 0.06
CN1CCN(Cc2c(O)ccc3c(=O)c(-c4ccccc4)coc23)CC1 | 2
COC(=O)c1ccc(CSc2nnc(-c3cccnc3)o2)cc1 | -1.3
C=CCOC(=O)C1=C(C)NC2=C(C(=O)CCC2)C1c1ccccc1OCC (centres undefined) | -0.13
CNC(=O)CC1Sc2ccccc2NC1=O (centres undefined) | 0.63
Cn1nnnc1SCCNCc1cccc(OCc2ccc(Cl)cc2)c1 | 0.65
O=C(c1ccc(F)cc1)N1C=CC(C(F)(F)F)=NCC1 | -3.1
Nc1c(-c2ccc3ccccc3n2)c2ccc([N+](=O)[O-])cc2c(=O)n1Cc1ccccc1 | -1.1
COC(=O)COc1ccc2c(=O)c(Oc3cc(C)cc(C)c3C)coc2c1 | -0.3
CCCOc1ccc(N2C(=O)CC(NC3CCN(c4ccc(Cl)nn4)CC3)C2=O)cc1 (centres undefined) | 0.17
O=[N+]([O-])c1cccnc1Sc1nccn1-c1ccccc1Cl | 1.3
SMILES | Dicer processing
ONC(=Nc1cc(Cl)cc(Cl)c1)c1ccccc1 | 3*
COCCn1c2c(c(=O)[nH]c1=O)C(c1ccc(OC)cc1)C1=C(N2)c2ccccc2C1=O (centres undefined) | -0.38
O=c1/c(=C\c2ccc(F)cc2)sc2n1C(c1cccs1)C1=C(N=2)c2ccccc2CC1 (centres undefined) | 0.25
OC(COc1ccc2oc3c(c2c1)CCCC3)CN1CCN(c2ccccc2)CC1 (centres undefined) | 3.1*
CC(=N\Nc1c(Cl)cc(Cl)cc1Cl)/C(=N\O)C(=O)Nc1ccccc1 | 3*
COc1cc(/C=N/Nc2nc3c(c(=O)n(C)c(=O)n3C)n2Cc2ccc(Br)cc2)cc(OC)c1OC | 0.39
CCCCN1Cc2c(n(CC(=O)c3cc(-c4ccccc4)no3)c3cc(-c4ccccc4)nn3c2=O)C1=O | 1
c1ccc(-c2nc(NCCCN3CCOCC3)c3ccccc3n2)cc1 | 2
O=C(O)CC(CC(=O)O)c1ccc(Cl)cc1 | 1.3
CC(C)CNC(=O)N1c2ccccc2Sc2ccccc21 | 0.58
